# Laboratory results: PubChem BioAssay (NCATS)
# Inconclusive results are not listed. A number with no mark means an inactive call. Activity calls are given as the source filed them. Unless noted, calls come from the whole dose curve; as a rule, active = well fitted inhibition curve with a large enough effect; inconclusive = small, poorly fitted or top-dose-only effect; inactive = no such curve, though single readings can be large or run the other way.
# Biological target: Atrial natriuretic peptide receptor 1 (Homo sapiens) (UniProt P16066)
# Assay: Natriuretic polypeptide receptor (hNpr1) antagonism - Pilot screen (AID 1347049; calls by dose curve;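 note: agonist-evoked cGMP luminescence read 20 min after hNppA addition; % is set by controls: 0 for no effect and ±100 for the full control effect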)
# Conditions: hNpr1 cells, antagonist mode cGMP read-out; series mostly up to 57.5 µM; activity change, negative = inhibition: at the top concentration
# Method in brief: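 HEK293 cells co-expressing hNpr1 and the GloSensor pGS-40F cGMP luciferase sensor were preloaded with 2% GloSensor reagent for 2 h. Compounds were added for 30 min at room temperature, then cells were stimulated with 0.1 nM hNppA for 20 min before luminescence readout.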
# Atrial natriuretic peptide receptor 1 (Homo sapiens), sequence (P16066 whole entry, looked up): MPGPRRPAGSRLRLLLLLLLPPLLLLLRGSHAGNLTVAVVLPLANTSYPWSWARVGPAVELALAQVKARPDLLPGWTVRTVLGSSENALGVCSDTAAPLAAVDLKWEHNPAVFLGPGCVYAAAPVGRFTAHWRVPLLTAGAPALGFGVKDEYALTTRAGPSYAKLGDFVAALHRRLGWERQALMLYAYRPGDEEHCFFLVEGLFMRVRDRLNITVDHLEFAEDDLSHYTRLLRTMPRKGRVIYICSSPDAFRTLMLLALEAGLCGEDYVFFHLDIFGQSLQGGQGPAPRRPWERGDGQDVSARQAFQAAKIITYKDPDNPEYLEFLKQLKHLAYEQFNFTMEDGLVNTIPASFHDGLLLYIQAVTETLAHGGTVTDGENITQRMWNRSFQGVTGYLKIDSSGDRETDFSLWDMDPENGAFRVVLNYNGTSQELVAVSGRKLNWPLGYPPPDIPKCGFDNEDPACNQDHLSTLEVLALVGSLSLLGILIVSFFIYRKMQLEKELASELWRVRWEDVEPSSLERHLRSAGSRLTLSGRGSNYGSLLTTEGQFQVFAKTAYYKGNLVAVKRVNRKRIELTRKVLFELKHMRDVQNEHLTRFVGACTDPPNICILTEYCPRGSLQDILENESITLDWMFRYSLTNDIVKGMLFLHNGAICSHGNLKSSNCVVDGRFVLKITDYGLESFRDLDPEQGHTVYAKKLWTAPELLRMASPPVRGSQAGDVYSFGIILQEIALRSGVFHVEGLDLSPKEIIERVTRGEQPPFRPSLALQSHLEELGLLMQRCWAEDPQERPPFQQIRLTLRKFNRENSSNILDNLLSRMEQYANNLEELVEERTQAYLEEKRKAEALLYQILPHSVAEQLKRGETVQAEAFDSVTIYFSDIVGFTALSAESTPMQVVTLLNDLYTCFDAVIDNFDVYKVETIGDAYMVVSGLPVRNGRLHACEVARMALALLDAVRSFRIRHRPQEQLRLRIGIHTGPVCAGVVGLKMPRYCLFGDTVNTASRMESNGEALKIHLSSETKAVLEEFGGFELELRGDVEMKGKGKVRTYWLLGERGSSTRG
SMILES,"activity change, negative = inhibition [%]",Potency
CCOC(=O)C(C)(C)Oc1ccc(Cl)cc1,-0.45,–
O=C(CCCN1CCC(O)(c2ccc(Cl)cc2)CC1)c1ccc(F)cc1,1.78,–
CC(C)(Oc1ccc(C2CC2(Cl)Cl)cc1)C(=O)O (stereo not drawn),-1.6,–
Cn1cnc2c1c(=O)[nH]c(=O)n2C,-2.01,–
O=C1N(c2ccccc2)c2ccccc2C1(Cc1ccncc1)Cc1ccncc1,9.69,–
O=c1c(O)c(-c2ccc(O)c(O)c2)oc2cc(O)cc(O)c12,-14.9,–
Nc1c2c(nc3ccccc13)CCCC2,11.9,–
COc1ccc2c(c1)c(CC(=O)O)c(C)n2C(=O)c1ccc(Cl)cc1,2.65,–
CCC1(c2ccccc2)C(=O)NCNC1=O,11.4,–
CCOC(=O)c1ncn2c1CN(C)C(=O)c1cc(F)ccc1-2,-6.82,–
N[C@@H](Cc1c[nH]c2ccc(O)cc12)C(=O)O,5.12,–
COc1ccc(C2CNC(=O)C2)cc1OC1CCCC1 (stereo not drawn),-5.09,–
C[C@H]1c2cccc(O)c2C(O)=C2C(=O)[C@]3(O)C(O)=C(C(N)=O)C(=O)[C@@H](N(C)C)[C@@H]3[C@@H](O)[C@@H]21,-2.6,–
NS(=O)(=O)c1cc2c(cc1Cl)NCNS2(=O)=O,8.54,–
CN(C)CCOC(c1ccccc1)c1ccccc1,3.51,–
CN1C2CCC1CC(OC(=O)C(CO)c1ccccc1)C2 (stereo not drawn),–,inactive
COc1ccc2[nH]cc(CCNC(C)=O)c2c1,2.73,–
Cc1ccccc1N1C(=O)c2cc(S(N)(=O)=O)c(Cl)cc2NC1C (stereo not drawn),-6.47,–
CN(C)c1nc(N(C)C)nc(N(C)C)n1,-4.4,–
Nc1nc2c(ncn2COC(CO)CO)c(=O)[nH]1,18.1,–
O=c1c(-c2ccc(O)cc2)coc2cc(O)cc(O)c12,-6.43,–
NCCc1cnc[nH]1,18.9,–
COc1ccccc1OCCNCC(O)COc1cccc2[nH]c3ccccc3c12 (stereo not drawn),5.8,–
CC(C)Cc1ccc(C(C)C(=O)O)cc1 (stereo not drawn),0.52,–
CCN1CCCC1CNC(=O)c1cc(S(=O)(=O)CC)c(N)cc1OC (stereo not drawn),-4.62,–
O=C(C1CCCCC1)N1CC(=O)N2CCc3ccccc3C2C1 (stereo not drawn),1.52,–
O=C(c1ccc(OCCN2CCCCC2)cc1)c1c(-c2ccc(O)cc2)sc2cc(O)ccc12,2.55,–
Cc1cn([C@H]2C=C[C@@H](CO)O2)c(=O)[nH]c1=O,1.55,–
Nc1ccn([C@H]2CC[C@@H](CO)O2)c(=O)n1,2.46,–
CC1COc2c(N3CCN(C)CC3)c(F)cc3c(=O)c(C(=O)O)cn1c23 (stereo not drawn),2.88,–

# Biological target: Atrial natriuretic peptide receptor 2 (Homo sapiens) (UniProt P20594)
# Assay: Natriuretic polypeptide receptor (hNpr2) antagonism - Pilot subtype selectivity assay (AID 1347050; calls by dose curve; note: % is set by controls: 0 for no effect and ±100 for the full control effect)
# Conditions: NPR2-expressing cells, cGMP antagonist-mode read-out; series mostly up to 38.3 µM; activity change, negative = inhibition: at the top concentration
# Method in brief: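 cGMP-sensor HEK293/hNpr2 cells; 2% GloSensor reagent 2 h RT; compounds 30 min; baseline luminescence read; 1 nM hNppC agonist 20 min RT; final luminescence read by CCD camera. Antagonism = reduced post-agonist signal.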
# Atrial natriuretic peptide receptor 2 (Homo sapiens), sequence (P20594 whole entry, looked up): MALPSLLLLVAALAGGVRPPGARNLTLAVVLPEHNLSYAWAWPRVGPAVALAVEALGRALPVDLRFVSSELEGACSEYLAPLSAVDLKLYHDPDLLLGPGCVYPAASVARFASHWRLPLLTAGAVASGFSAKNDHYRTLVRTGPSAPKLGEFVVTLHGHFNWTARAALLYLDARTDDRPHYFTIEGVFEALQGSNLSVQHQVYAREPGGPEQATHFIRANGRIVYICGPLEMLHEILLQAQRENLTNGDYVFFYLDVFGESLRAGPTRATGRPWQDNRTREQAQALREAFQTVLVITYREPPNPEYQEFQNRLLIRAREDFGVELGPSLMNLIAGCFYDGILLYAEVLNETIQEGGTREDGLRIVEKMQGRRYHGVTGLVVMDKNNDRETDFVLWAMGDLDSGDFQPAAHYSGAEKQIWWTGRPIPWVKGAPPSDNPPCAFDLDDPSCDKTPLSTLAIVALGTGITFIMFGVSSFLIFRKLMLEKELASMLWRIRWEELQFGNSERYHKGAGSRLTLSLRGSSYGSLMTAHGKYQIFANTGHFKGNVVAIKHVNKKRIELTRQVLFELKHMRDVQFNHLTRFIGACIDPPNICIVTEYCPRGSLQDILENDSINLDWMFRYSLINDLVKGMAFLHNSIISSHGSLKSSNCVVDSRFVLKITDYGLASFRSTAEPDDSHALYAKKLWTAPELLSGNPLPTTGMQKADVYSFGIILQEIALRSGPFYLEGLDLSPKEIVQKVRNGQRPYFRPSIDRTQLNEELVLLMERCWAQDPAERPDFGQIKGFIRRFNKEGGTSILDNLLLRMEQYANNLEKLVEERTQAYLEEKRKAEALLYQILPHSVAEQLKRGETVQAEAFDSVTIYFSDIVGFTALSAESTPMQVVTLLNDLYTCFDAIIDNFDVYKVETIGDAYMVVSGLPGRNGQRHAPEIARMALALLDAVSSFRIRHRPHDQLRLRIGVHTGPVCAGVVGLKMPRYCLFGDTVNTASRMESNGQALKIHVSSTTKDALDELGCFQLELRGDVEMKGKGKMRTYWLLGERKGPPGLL
SMILES,"activity change, negative = inhibition [%]",Potency
CCOC(=O)C(C)(C)Oc1ccc(Cl)cc1,12.9,–
O=C(CCCN1CCC(O)(c2ccc(Cl)cc2)CC1)c1ccc(F)cc1,-3.38,–
CC(C)(Oc1ccc(C2CC2(Cl)Cl)cc1)C(=O)O (stereo not drawn),-0.96,–
Cn1cnc2c1c(=O)[nH]c(=O)n2C,0.024,–
O=c1c(O)c(-c2ccc(O)c(O)c2)oc2cc(O)cc(O)c12,-6.61,–
Nc1c2c(nc3ccccc13)CCCC2,5.58,–
COc1ccc2c(c1)c(CC(=O)O)c(C)n2C(=O)c1ccc(Cl)cc1,15.6,–
CCC1(c2ccccc2)C(=O)NCNC1=O,-4.48,–
CCOC(=O)c1ncn2c1CN(C)C(=O)c1cc(F)ccc1-2,-2.41,–
N[C@@H](Cc1c[nH]c2ccc(O)cc12)C(=O)O,0.693,–
COc1ccc(C2CNC(=O)C2)cc1OC1CCCC1 (stereo not drawn),3.94,–
C[C@H]1c2cccc(O)c2C(O)=C2C(=O)[C@]3(O)C(O)=C(C(N)=O)C(=O)[C@@H](N(C)C)[C@@H]3[C@@H](O)[C@@H]21,8.55,–
NS(=O)(=O)c1cc2c(cc1Cl)NCNS2(=O)=O,11.6,–
CN(C)CCOC(c1ccccc1)c1ccccc1,-2.45,–
CN1C2CCC1CC(OC(=O)C(CO)c1ccccc1)C2 (stereo not drawn),–,inactive
COc1ccc2[nH]cc(CCNC(C)=O)c2c1,2.78,–
Cc1ccccc1N1C(=O)c2cc(S(N)(=O)=O)c(Cl)cc2NC1C (stereo not drawn),-2.58,–
CN(C)c1nc(N(C)C)nc(N(C)C)n1,-8.35,–
Nc1nc2c(ncn2COC(CO)CO)c(=O)[nH]1,10,–
O=c1c(-c2ccc(O)cc2)coc2cc(O)cc(O)c12,1.52,–
NCCc1cnc[nH]1,4.85,–
COc1ccccc1OCCNCC(O)COc1cccc2[nH]c3ccccc3c12 (stereo not drawn),-0.693,–
CC(C)Cc1ccc(C(C)C(=O)O)cc1 (stereo not drawn),3.77,–
CCN1CCCC1CNC(=O)c1cc(S(=O)(=O)CC)c(N)cc1OC (stereo not drawn),0.731,–
O=C(C1CCCCC1)N1CC(=O)N2CCc3ccccc3C2C1 (stereo not drawn),4.02,–
O=C(c1ccc(OCCN2CCCCC2)cc1)c1c(-c2ccc(O)cc2)sc2cc(O)ccc12,0.626,–
Cc1cn([C@H]2C=C[C@@H](CO)O2)c(=O)[nH]c1=O,4.69,–
Nc1ccn([C@H]2CC[C@@H](CO)O2)c(=O)n1,9.4,–
CC1COc2c(N3CCN(C)CC3)c(F)cc3c(=O)c(C(=O)O)cn1c23 (stereo not drawn),0.571,–

# Tested on: not listed separately
# Assay: NS1 protein of Zika virus - qHTS assay to identify small molecule inhibitors in human HEK 293 cells (AID 1347053);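 note: plate controls were infected untreated cells for no effect and uninfected cells for full effect; nearly all actives have a fitted effect of over 55% in size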
# Conditions: HEK293 ZIKV MR766 infection, NS1 TR-FRET, 24 h; series mostly up to 46.1 µM; activity change, negative = inhibition: at the top concentration
# Method in brief: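 Inhibition of NS1 expression was scored in HEK 293 cells given compound 1 h ahead of MR766 virus (MOI = 0.5). Following 24 h at 37 C, two anti-NS1 antibodies generated a TR-FRET signal, scaled between uninfected and infected controls.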
SMILES,Potency,"activity change, negative = inhibition [%]"
CCOC(=O)C(C)(C)Oc1ccc(Cl)cc1,inactive,–
O=C(CCCN1CCC(O)(c2ccc(Cl)cc2)CC1)c1ccc(F)cc1,inactive,–
CC(C)(Oc1ccc(C2CC2(Cl)Cl)cc1)C(=O)O (stereo not drawn),inactive,–
Cn1cnc2c1c(=O)[nH]c(=O)n2C,inactive,–
O=C1N(c2ccccc2)c2ccccc2C1(Cc1ccncc1)Cc1ccncc1,inactive,–
O=c1c(O)c(-c2ccc(O)c(O)c2)oc2cc(O)cc(O)c12,inactive,–
Nc1c2c(nc3ccccc13)CCCC2,inactive,–
COc1ccc2c(c1)c(CC(=O)O)c(C)n2C(=O)c1ccc(Cl)cc1,inactive,–
CCC1(c2ccccc2)C(=O)NCNC1=O,inactive,–
CCOC(=O)c1ncn2c1CN(C)C(=O)c1cc(F)ccc1-2,inactive,–
N[C@@H](Cc1c[nH]c2ccc(O)cc12)C(=O)O,inactive,–
COc1ccc(C2CNC(=O)C2)cc1OC1CCCC1 (stereo not drawn),inactive,–
C[C@H]1c2cccc(O)c2C(O)=C2C(=O)[C@]3(O)C(O)=C(C(N)=O)C(=O)[C@@H](N(C)C)[C@@H]3[C@@H](O)[C@@H]21,inactive,–
NS(=O)(=O)c1cc2c(cc1Cl)NCNS2(=O)=O,inactive,–
CN(C)CCOC(c1ccccc1)c1ccccc1,inactive,–
CN1C2CCC1CC(OC(=O)C(CO)c1ccccc1)C2 (stereo not drawn),inactive,–
COc1ccc2[nH]cc(CCNC(C)=O)c2c1,inactive,–

SMILES,Potency,"activity change, negative = inhibition [%]"
Cc1ccccc1N1C(=O)c2cc(S(N)(=O)=O)c(Cl)cc2NC1C (stereo not drawn),inactive,–
CN(C)c1nc(N(C)C)nc(N(C)C)n1,inactive,–
Nc1nc2c(ncn2COC(CO)CO)c(=O)[nH]1,–,-6.58
O=c1c(-c2ccc(O)cc2)coc2cc(O)cc(O)c12,inactive,–
NCCc1cnc[nH]1,inactive,–
COc1ccccc1OCCNCC(O)COc1cccc2[nH]c3ccccc3c12 (stereo not drawn),inactive,–
CN(C)C(=N)N=C(N)N,inactive,–
CC(C)Cc1ccc(C(C)C(=O)O)cc1 (stereo not drawn),inactive,–
CCN1CCCC1CNC(=O)c1cc(S(=O)(=O)CC)c(N)cc1OC (stereo not drawn),inactive,–
O=C(C1CCCCC1)N1CC(=O)N2CCc3ccccc3C2C1 (stereo not drawn),inactive,–
O=C(c1ccc(OCCN2CCCCC2)cc1)c1c(-c2ccc(O)cc2)sc2cc(O)ccc12,inactive,–
CC(C)(C)C(=O)Oc1ccc(S(=O)(=O)Nc2ccccc2C(=O)NCC(=O)O)cc1,inactive,–
Cc1cn([C@H]2C=C[C@@H](CO)O2)c(=O)[nH]c1=O,inactive,–
Nc1ccn([C@H]2CC[C@@H](CO)O2)c(=O)n1,inactive,–
Cc1ccc(-c2cc(C(F)(F)F)nn2-c2ccc(S(N)(=O)=O)cc2)cc1,inactive,–
CC1COc2c(N3CCN(C)CC3)c(F)cc3c(=O)c(C(=O)O)cn1c23 (stereo not drawn),inactive,–
CC1(C)O[C@H]2CC(=O)OC[C@]23[C@H]2CC[C@@]4(C)[C@H](c5ccoc5)OC(=O)[C@H]5O[C@]54[C@]2(C)C(=O)C[C@@H]13,inactive,–
